Source: PubChem
NPSR antag = neuropeptide S receptor (human) antagonism, cAMP; CHO-NPSR cells, cAMP TR-FRET, antagonist mode; AID 1461; Potency, µM (series often up to 38.3 µM), hits mostly inhibitors; Q6W5P4; 220,000 compounds, 1% hits; also: nearly all actives have a fitted effect of over 50% in size
Target sequence (Q6W5P4 whole entry, looked up): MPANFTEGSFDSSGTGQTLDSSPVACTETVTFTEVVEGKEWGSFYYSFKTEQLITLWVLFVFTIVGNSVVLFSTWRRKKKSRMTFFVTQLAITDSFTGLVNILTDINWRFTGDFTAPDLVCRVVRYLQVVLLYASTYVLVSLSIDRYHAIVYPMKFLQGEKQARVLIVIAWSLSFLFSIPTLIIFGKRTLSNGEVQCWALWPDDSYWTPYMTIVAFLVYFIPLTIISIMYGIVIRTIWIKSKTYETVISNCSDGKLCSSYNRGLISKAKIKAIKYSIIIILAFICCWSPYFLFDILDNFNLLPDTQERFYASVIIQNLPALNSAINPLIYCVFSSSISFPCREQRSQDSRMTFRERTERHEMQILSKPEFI
RXFP1 antag = blocks the human relaxin receptor RXFP1; Q9HBX9; HEK293-RXFP1, relaxin-stimulated cAMP HTRF, 30 min; stronger effect = lower value; activity change, negative = inhibition, % at 57.5 µM; 350,000 compounds, 0.59% hits;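 active = activity change of -60% or lower, but not beyond a set lower limit; inconclusive = change between -60% and -40%, or beyond the set limit; inactive = change above -40%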
RXFP1 ag = agonists of human relaxin receptor RXFP1; Q9HBX9; HEK293T-RXFP1 cAMP TR-FRET, 30 min; response scale: percent of porcine relaxin response, buffer zero; Potency, µM (doses to about 57.5 µM), hits mostly activators; 370,000 compounds, 0.3% hits; also: nearly all actives have a fitted effect of over 60% in size
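cAMP rise read by TR-FRET after 30 min, 37C compound exposure (up to 58 uM) in RXFP1-transfected HEK293 cells with Ro 20174 present. EC50 from Hill-equation fits, with 29 nM porcine relaxin as 100% and buffer as basal.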
TSHR antag = antagonists of human thyroid stimulating hormone receptor. activity change, negative = inhibition, % at 11.5 µM. 330,000 compounds, 0.2% hits. TSHR-expressing cells, TSH-stimulated cAMP HTRF, 2 h; stronger effect = lower value;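 active = activity change below a set negative limit, meaning inhibition stronger than a set level, cut at about -70% in these data; inconclusive = activity change between two set negative limits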
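Freshly harvested TSHR cells receive pin-tooled compound, then EC80 TSH at 4nM final. After 2 hours at 37 deg C, antibody in lysis buffer and cAMP-d2 are added; 30 minutes at ambient temperature precede the HTRF read.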
GLP1R cytotox = cytotoxicity in counter-screen for GLP-1R inverse agonists | HEK293 cAMP-luciferase reporter cells, luminescence, 24 h | Potency, µM (highest dose often 38.3 µM), usual class: inhibitors | 410,000 compounds, 0.13% hits;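 also: loss of luciferase light is scored as toxicity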
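Luminescence readout: signal drop marks cytotoxicity. Plated cells grew 12 h at 37 °C, 5% CO2, received 23 nL compound for 24 h, then got luciferase reagent, read after 12 min at RT.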
PTHR1 ag = PTHR1 (human) receptor agonism. HEK293 GP2 PTHR1 cells, GloSensor cAMP luminescence, 1 h. AID 743266. 410,000 compounds, 0.075% hits. Potency, µM (highest dose often 115 µM), actives largely listed as activators. Q03431; also: nearly all actives have a fitted effect of over 55% in size
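HEK-293-derived GP2 cells expressing PTHR1 and a GloSensor cAMP reporter, 3,000/well, plated overnight, given luciferin plus IBMX (each 0.5 mM as added) for 1 h at 37 °C, then compound for 1 h at 37 °C. Luminescence was read after 15 min at room temperature.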
Each line names hits and unclear results; the compound was inactive in the other large screens; ! = not confirmed by another sample. This is one part of a sample in which hits are shown more often than they occur. Unless noted, calls follow the shape of the dose curve; as a rule, active = well fitted curve in the direction sought with a large enough effect; inconclusive = small, poorly fitted or top-dose-only effect, or another doubt; inactive = no such curve, though single readings can be large; an effect the other way counts as inactive or inconclusive.

COc1ccc(-c2[nH]ncc2N=Nc2ccccc2)cc1	GLP1R cytotox inconclusive
c1ccc(N2CCN(c3ncnc4c3nc3n4CCCCC3)CC2)cc1	none (no result: NPSR antag, RXFP1 antag, TSHR antag)
Cc1oc(-c2ccccc2)nc1CN1C(=O)C(C)N=C(c2ccccc2F)c2cc(Cl)ccc21 (configuration not stated)	none (no result: RXFP1 antag)
CC[C@@H](C)[C@H](NC(=O)OC(C)(C)C)c1nnc(S(=O)(=O)Cc2cc(C)ccc2C)o1	NPSR antag 10µM, RXFP1 antag inconclusive, TSHR antag inconclusive, GLP1R cytotox inconclusive
O=C(NCc1ccc2c(c1)CCN2C(=O)c1ccccc1)Nc1cccc(C(F)(F)F)c1	none (no result: NPSR antag, TSHR antag)
O=c1cc(CSc2ccc(Cl)cc2)nc(-c2ccccn2)[nH]1	GLP1R cytotox inconclusive (no result: NPSR antag)
COc1cc(NC(=O)c2cc3cc4ccc(C)cc4nc3o2)cc(OC)c1OC	none (no result: NPSR antag, RXFP1 antag, TSHR antag)
CN(C)c1ccc(/C=C/c2cc[n+](C)c3ccccc23)cc1	NPSR antag 6.3µM, RXFP1 antag -95!, GLP1R cytotox inconclusive
Cc1ccc(C(=O)/C=C/c2cc(Br)cc(Br)c2O)o1	RXFP1 antag inconclusive, GLP1R cytotox inconclusive (no result: NPSR antag)
CCOC(=O)CS(=O)(=O)c1nc(-c2ccccc2)cc(C(F)(F)F)n1	NPSR antag 10µM, RXFP1 antag -78, TSHR antag inconclusive, GLP1R cytotox inconclusive
CCOP(=S)(OCC)Oc1cc(C)oc(=O)c1Cl	none
CC(C)CN(C(=O)CN1CC=C(c2ccccc2)CC1)c1c(N)n(CC(C)C)c(=O)[nH]c1=O	none
COc1nc(NC2CCCCC2)nc(NC(C)(C)C)n1	none (no result: NPSR antag, RXFP1 ag, TSHR antag)
O=[N+]([O-])/C=C/c1c(Cl)cccc1Cl	RXFP1 antag -67, GLP1R cytotox inconclusive (no result: NPSR antag, RXFP1 ag, TSHR antag)
CCCCNC(=S)Nc1ccc(C(F)(F)F)cc1	GLP1R cytotox inconclusive
CC(Cc1ccccc1)N(C)Cc1ccco1 (configuration not stated)	none (no result: NPSR antag, RXFP1 ag, TSHR antag, GLP1R cytotox, PTHR1 ag)
CCn1nc(-c2cccs2)nc2c(=O)n(C)c(=O)nc1-2	NPSR antag 2.5µM, GLP1R cytotox inconclusive
CCN(CC)S(=O)(=O)c1ccc(NN=C(C#N)C#N)cc1	TSHR antag -70
COc1ccc(-c2cc(C(F)(F)F)nc(S(C)(=O)=O)n2)cc1	NPSR antag inconclusive, GLP1R cytotox inconclusive
CCN(CC)c1ccc(NC2=C(Cl)C(=O)c3ccccc3C2=O)cc1	NPSR antag 13µM, TSHR antag -93, GLP1R cytotox inconclusive
CN(CC(=O)Nc1cccc(F)c1)C(=O)c1ccccc1CCc1ccccc1	GLP1R cytotox inconclusive (no result: NPSR antag)
C[C@@H]1O[C@@H](O[C@@H]2C=C3CCC4C(CC[C@]5(C)[C@@H](c6ccc(=O)oc6)CC[C@]45O)[C@@]3(C)CC2)[C@H](O)[C@H](O)[C@H]1O (some centres not stated)	TSHR antag -74 (no result: NPSR antag, RXFP1 antag)
CCOc1ccc(-c2cc(C)[n+](CCO)c(-c3ccc(OCC)cc3)c2)cc1	none
CCOP(=S)(OCC)Oc1cc(C)oc(=O)c1	TSHR antag -70
COc1cc(OC)c(OC)cc1/C=C1/C(=O)NC(=O)N(Cc2ccccc2)C1=O	RXFP1 antag -64
CCN(C(=O)CN1CC=C(c2ccccc2)CC1)c1c(N)n(Cc2ccccc2)c(=O)[nH]c1=O	RXFP1 antag -61
O=C1NC(=O)N(CCc2ccc(F)cc2)C(=O)/C1=C/c1ccco1	RXFP1 antag inconclusive
CCOC(=O)C1=C(Cn2cnc3ccccc32)NC(=O)NC1c1cc(C)ccc1C (configuration not stated)	NPSR antag inconclusive, GLP1R cytotox 11µM
Brc1ccc2c(c1)C(OC1CN3CCC1CC3)c1ccccc1CS2 (configuration not stated)	GLP1R cytotox 10µM (no result: RXFP1 antag)
CS(=O)c1nc(-c2ccc(Br)cc2)cc(-c2ccccc2)c1C#N (configuration not stated)	NPSR antag 13µM, TSHR antag -73, GLP1R cytotox inconclusive
CC[C@H](OC(C)=O)C(C[C@H](C)NC)(c1ccccc1)c1ccccc1	none (no result: NPSR antag, RXFP1 ag, TSHR antag, GLP1R cytotox, PTHR1 ag)
